In the library only some 12% were active in any assay of this set; here they are far more common.
JMJD2A Tudor – qHTS Assay for Inhibitors of JMJD2A-Tudor Domain; Lysine-specific demethylase 4A (Homo sapiens), O75164; AlphaScreen JMJD2A-Tudor / H3K4me3 peptide binding; Potency, µM (top dose mostly 114 µM), without a hit: at the top dose activity change, negative = inhibition, usual class: inhibitors; actives 4.4% (n = 390,000); note: % is set by controls: 0 for no effect and ±100 for the full control effect; nearly all actives have a fitted effect of over 50% in size
BAZ2B block – qHTS Assay for Inhibitors of BAZ2B; Potency, µM (highest dose often 114 µM), without a hit: top-dose activity change, negative = inhibition, actives largely listed as inhibitors; actives 4.4% (n = 360,000); Bromodomain adjacent to zinc finger domain protein 2B (Homo sapiens), Q9UIF8; AlphaScreen BAZ2B-H3K14Ac peptide displacement; AID 504333, 2011; note: % is set by controls: 0 for no effect and ±100 for the full control effect; nearly all actives have a fitted effect of over 60% in size
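BAZ2B 50 nM plus b-H3(5-23)K14Ac 50 nM, PBS pH 7.4/0.01% Tween-20, 30 min RT; compound added (max 110 uM), 30 min RT; streptavidin donor/Ni-chelate acceptor beads 10 ug/mL final, 20 min dark; AlphaScreen read.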
Sfp PPTase inh – qHTS Assay for Inhibitors of Bacillus subtilis Sfp phosphopantetheinyl transferase (PPTase); 4'-phosphopantetheinyl transferase ffp (Bacillus subtilis), Q9F4F7; Biochemical Sfp PPTase activity, qHTS; Potency, µM, for the others: largest response in the series, negative = inhibition, actives largely listed as inhibitors; actives 3.5% (n = 310,000); AID 1490, 2009;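 note: the enzyme is Sfp with the accession as filed and its product quenches rhodamine fluorescence; 0% = enzyme reaction without inhibitor and -100% = no enzyme wells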
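With Hepes-Na pH 7.6 buffer containing 10 mM MgCl2, Sfp (15 nM) modified BHQ-2-YbbR (12.5 uM) using rhodamine-CoA (5 uM). Two reads 30 minutes apart at 525/598 nm yielded each well's rate.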
HP1b binding inh – HTS for Inhibitors of HP1-beta Chromodomain Interactions with Methylated Histone Tails; Chromobox protein homolog 1 (Homo sapiens), P83916; Potency, µM (series often up to 114 µM), without a hit: at the highest dose activity change, negative = inhibition, hits mostly inhibitors; AlphaScreen HP1-beta / biotin-H3K9me3 peptide binding; AID 540317, 2011; actives 0.56% (n = 390,000); note: nearly all actives have a fitted effect of over 70% in size
Target sequence (P83916 whole entry, looked up): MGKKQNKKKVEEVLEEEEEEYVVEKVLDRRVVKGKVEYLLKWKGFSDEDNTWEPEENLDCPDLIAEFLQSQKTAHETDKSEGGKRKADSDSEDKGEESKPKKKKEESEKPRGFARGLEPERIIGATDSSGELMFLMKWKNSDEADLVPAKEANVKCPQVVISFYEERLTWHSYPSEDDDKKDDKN
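HP1-beta protein (50 nM final) preincubated 30 min at room temperature with biotinylated H3(1-18)K9me3 peptide (50 nM) in PBS pH 7.4, 0.01% Tween-20, then compound added for 30 min. AlphaScreen streptavidin donor/nickel chelate acceptor beads (10 ug/mL final), 30 min dark, luminescence read.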
G9a block – qHTS Assay for Inhibitors of Histone Lysine Methyltransferase G9a. actives 8.8% (n = 350,000). Potency, µM (highest dose often 102 µM), for the others: top-dose activity, negative = inhibition, most hits filed as inhibitors. G9a H3K9 monomethylation, AlphaScreen, 2 h; note: % is set by controls: 0 for no effect and ±100 for the full control effect; nearly all actives have a fitted effect of over 75% in size
Target sequence (Q96KQ7 913-1193 limits assumed): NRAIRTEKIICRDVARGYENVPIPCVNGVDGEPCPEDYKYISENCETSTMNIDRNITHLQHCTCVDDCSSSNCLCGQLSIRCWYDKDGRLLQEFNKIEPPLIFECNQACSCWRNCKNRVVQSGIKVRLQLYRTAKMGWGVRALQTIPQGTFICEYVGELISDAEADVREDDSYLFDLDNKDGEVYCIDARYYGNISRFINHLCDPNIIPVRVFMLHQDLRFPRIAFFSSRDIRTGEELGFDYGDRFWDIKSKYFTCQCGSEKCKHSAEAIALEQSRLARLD
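Step 1: enzyme (final 20 nM) with compound, 15 min RT. Step 2: substrate peptide 500 nM and SAM 20 uM, 2 h RT. Step 3: anti-H3K9me1 antibody and AlphaScreen beads, 10 min, then plate read.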
The depositor's hits bear a star; [ ] = remark or other dose. Calls come from the whole dose curve; as a rule, active = well fitted curve in the direction sought with a large enough effect; inconclusive = small, poorly fitted or top-dose-only effect, or another doubt; inactive = no such curve, though single readings can be large; an effect the other way counts as inactive or inconclusive. Potency is the fitted concentration of half-maximal effect.

What do the screens show for `CN1C(=O)/C(=C/c2cn(CC(=O)NCc3ccco3)c3ccccc23)NC1=S`?
BAZ2B block: inconclusive; Sfp PPTase inh: 7.08µM*

Results for CCCCCN1C=CC=C/C1=C\C=C(C#N)C#N ?
JMJD2A Tudor: -23.8%; BAZ2B block: inconclusive; Sfp PPTase inh: -3.3%; HP1b binding inh: -10.5%; G9a block: inconclusive

Results for S=c1[nH]nc(-c2ccccn2)n1/N=C/c1c(Cl)cccc1Cl ?
JMJD2A Tudor: 3.55µM*; BAZ2B block: 22.4µM*; Sfp PPTase inh: inconclusive; HP1b binding inh: -17.9%; G9a block: 1.78µM*

What do the screens show for `COC(=O)c1c(-c2cccs2)csc1NC(=O)COc1c(C)ccc(C)c1C`?
JMJD2A Tudor: 79.4µM*; BAZ2B block: inconclusive; HP1b binding inh: inconclusive; G9a block: 1.41µM*

How did COc1ccc(C2NN=C(c3c[nH]c4ccccc34)C2O)cc1 (centres undefined) do in these assays?
JMJD2A Tudor: inconclusive; BAZ2B block: inconclusive; Sfp PPTase inh: 56.2µM*; HP1b binding inh: 0.0%; G9a block: 22.4µM*

How did NC(=O)c1c(NC(=O)C2CCCO2)sc2c1CCCCC2 (centres undefined) do in these assays?
JMJD2A Tudor: inconclusive; BAZ2B block: -29.7%; Sfp PPTase inh: -82.5%; HP1b binding inh: inconclusive; G9a block: 3.55µM*

Results for O=C(NCc1n[nH]c(=S)n1-c1ccc(Br)cc1)c1ccc(S(=O)(=O)N2CCCC2)cc1 ?
JMJD2A Tudor: -31.8%; BAZ2B block: -34.5%; Sfp PPTase inh: -1.2%; HP1b binding inh: 23.0%; G9a block: 2.51µM*

How did N#Cc1cc(Oc2cccc3cccnc23)c(-n2nnc3ccccc32)cc1C#N do in these assays?
JMJD2A Tudor: -5.8%; BAZ2B block: -4.4%; Sfp PPTase inh: 50.1µM*; HP1b binding inh: 41.8%; G9a block: inconclusive

Results for O=C(NC(=S)N(Cc1ccccc1)c1ccccn1)C1CCCCC1 ?
JMJD2A Tudor: -6.4%; BAZ2B block: -4.7%; Sfp PPTase inh: -1.5%; HP1b binding inh: 27.7%; G9a block: 28.2µM*

What do the screens show for `Cc1ccc([N+](=O)[O-])cc1NC(=O)CNC1CCCCC1`?
JMJD2A Tudor: 10.1%[57.1 µM]; BAZ2B block: 16.1%; Sfp PPTase inh: -4.3%; HP1b binding inh: 34.5%

How did COc1cc(N=Nc2c(O)c3ccccc3[nH]c2=O)c(OC)cc1N=Nc1ccccc1 do in these assays?
JMJD2A Tudor: inconclusive; BAZ2B block: inconclusive; Sfp PPTase inh: -8.1%; HP1b binding inh: inconclusive; G9a block: 44.7µM*

Results for CC(=O)N1c2ccc(C)cc2Sc2c1ccc1ccccc21 ?
JMJD2A Tudor: -21.4%; HP1b binding inh: 5.1%[57 µM]

How did O=C(NNC(=S)Nc1cccc(C(F)(F)F)c1)c1ccc(Cl)cc1Cl do in these assays?
JMJD2A Tudor: inconclusive; BAZ2B block: -38.8%; Sfp PPTase inh: 1.2%; HP1b binding inh: inconclusive; G9a block: -6.9%[59 µM]

Results for Cc1ccc(NC(=O)CCC(=O)NNS(=O)(=O)c2ccccc2)cc1C ?
JMJD2A Tudor: inconclusive; BAZ2B block: -1.6%; Sfp PPTase inh: 2.4%; HP1b binding inh: inconclusive; G9a block: -0.8%[59 µM]

How did O=c1cnnc(N/N=C/C2CC=CCC2)[nH]1 (centres undefined) do in these assays?
JMJD2A Tudor: 31.6µM*; BAZ2B block: 8.91µM*; Sfp PPTase inh: 44.7µM*; HP1b binding inh: 39.8%; G9a block: 55.9%

How did COC(=O)c1c(-c2cccs2)csc1NC(=O)c1ccc(C(C)C)cc1 do in these assays?
JMJD2A Tudor: -0.3%; BAZ2B block: -0.9%; HP1b binding inh: -12.3%; G9a block: 2.82µM*
